This is a sample that favours compounds with a hit; in the whole collection about 3.1% have one here.
EWS-Fli inh: inhibitors of EWS/Fli oncoprotein transcriptional activity; A673 NR0B1-luciferase reporter, viability-normalised; inhibition, % at 12.6 µM; 0.67% of 350,000 active;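 active means mean inhibition of at least 50% after viability correction, with every replicate also passing that limit; inconclusive means mean reaches 50% but only one of two replicates passes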;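 further: firefly luciferase signal divided by Alamar Blue viability fluorescence both relative to DMSO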
C2C12 statin: protects C2C12 myotubes from simvastatin toxicity; AID 602340; ATP luminescence, 48 h; scaled: DMSO 0, geranylgeraniol control 100; 0.78% of 330,000 active; rescue of ATP level, % at 7.49 µM;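 active means mean ATP rescue above about 67%, or every replicate alone reaching that limit, limit read from the data, passing the limit was not always enough; inconclusive means no clear call, values can overlap the other calls; inactive means mean under the limit and some replicate under it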;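 further: myotubes were challenged with 10 µM simvastatin during compound exposure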
PAX8 inh HTS: PAX8 transcriptional activity inhibition; AID 652154; inhibition, % at 12.6 µM; RMG-I TPO-luciferase reporter, SteadyGlo, 24 h; 1.2% of 360,000 active;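 active means mean replicate inhibition at least 60% with every replicate also reaching 60%; inconclusive means only one of the two criteria is met; inactive means mean below 60% and not all replicates reaching 60%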;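 further: luciferase light reporting Pax8 driven TPO promoter activity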
GSIS activator: primary screen for activators of insulin secretion dependent on glucose, INS-1E cells, GLuc reporter luminescence | 0.61% of 370,000 active | activation, % at 16.6 µM | INS-1E GLuc reporter insulin secretion, 2-3 h;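 active means lowest replicate activation of at least 40%, so every replicate reaches that level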
HIV Env fusion: HIV envelope-mediated fusion inhibition. HeLa-JRFL Env/CEM21 cell fusion, luciferase. inhibition, % at 12.3 µM. 1.1% of 360,000 active. AID 651610;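 active means mean replicate inhibition score of at least 50 and every replicate individually at or above 50; inconclusive means only one of the two criteria met; inactive means mean below 50 and not all replicates reaching 50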
miR-122 sensor: inhibitors of miR-122 in Huh7 cells; activation (reporter increase), % at 12.5 µM; 0.3% of 340,000 active; Huh7 miR-122 Renilla luciferase sensor, 48 h; neutral wells = 0, positive control = 100;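 active means mean replicate activation score at least 90 and every replicate individually at or above 90; inconclusive means only one of the two criteria met; inactive means neither criterion met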;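 further: higher luciferase means less miR-122 activity so hits act as miR-122 inhibitors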
Numbers stand for hits; - = inactive; ? = inconclusive; . = not tested or not shown; [ ] = remark or other dose.

SMILES	EWS-Fli inh	C2C12 statin	PAX8 inh HTS	GSIS activator	HIV Env fusion	miR-122 sensor
Cc1cccc(C)c1Oc1nc(-c2ccccc2)ncc1S(=O)(=O)c1ccccc1	.	.	.	.	.	-
O=C(C[n+]1cc(-c2ccc(Br)cc2)n2c1CCCCC2)c1ccccc1	-	.	75.0	-	-	.
O=C(Nc1ccc(S(=O)(=O)N2CCCC2)cc1)c1ccc([N+](=O)[O-])o1	.	-	.	-	.	-
O=S(=O)(c1ccc(NCCCO)nc1)N1CCOCC1	-	-	-	48.8	-	.
CC#CC[N+](C)(C)CCCCCCCCCCCC	-	.	83	-	62	.
C[C@H]1CN([C@@H](C)CO)C(=O)c2c(c3ccccc3n2C)-c2ccccc2CO[C@@H]1CN(C)C(=O)CCC(F)(F)F	-	.	65	-	-	.
COC(=O)C1=C(C)N(Cc2ccc(C(F)(F)F)cc2)C(=NCc2ccc(OC)cc2)NC1c1cccc(Cl)c1 (configuration not stated)	-	.	-	.	-	.
COc1ccc(NC(=O)Nc2ccc3c(c2)C(=O)N([C@H](C)CO)C[C@H](C)[C@H](CN(C)Cc2ccc4c(c2)OCO4)OCCCC[C@H](C)O3)cc1	-	.	-	-	68.3[16.7 µM]	-
C/C(=N\NC(=O)c1c([N+](=O)[O-])c(C)nn1C)c1ccc(NC(=O)C2CCCC2)cc1	52	-	-	-	-	-
CC(=O)CCc1c[nH]c2c(C(=O)O)cccc12	.	103.8	.	.	.	-
COc1ccc(CN(C)C[C@@H]2Oc3ccc(NC(=O)NC(C)C)cc3C(=O)N([C@H](C)CO)C[C@H]2C)cc1	.	-	-	-	-	-
COc1ccc(C(=O)COC(=O)CSCc2c(C)noc2C)cc1OC	-	-	.	55	.	-
C[C@@H]1CN([C@@H](C)CO)C(=O)c2cccc(NS(=O)(=O)c3cccs3)c2O[C@@H]1CN(C)C(=O)Nc1ccc(C(F)(F)F)cc1	-	95.7	.	-	.	-
COC(=O)CSc1nc(C2CC2)cc(C(F)(F)F)c1C#N	.	99	-	-	-	-
Cc1ccc(-c2cnc3c(c2)C(=O)N([C@@H](C)CO)C[C@H](C)[C@@H](CN(C)CC2CCOCC2)O3)cc1	-	-	.	-	-	-
COc1ccc(C(=O)Nc2ccc3c(c2)C(=O)N(C)C[C@H](OC)[C@@H](C)CN(C)[C@@H](C)CO3)cc1	-	-	-	-	-	.
CC(=O)N1[C@@H]2c3ccc(-c4ccccc4)c(=O)n3C[C@H]1[C@H](CO)[C@H]2C(=O)NCCCN1CCOCC1	-	.	-	-	.	.
COc1cc(NC(=O)c2cccc(C)c2)ccc1NC(=O)c1cc2ccccc2o1	-	-	-	82.7	-	.
Cc1ccc(Nc2nc(N)c([N+](=O)[O-])c(N3CCCC(C)C3)n2)cc1C (configuration not stated)	.	.	.	60	.	-
CCc1ccc(/C=C2/SC(N3CCOCC3)=NC2=O)cc1	-	.	-	-	-	.
CN1c2ccc(-c3cccc(F)c3)cc2[C@H]2[C@H](CCN2C(=O)c2ccncc2)[C@H]1CO	-	-	-	-	.	-
COc1ccccc1-c1ccc(C2[C@H]3CNC[C@@H]2N3C(=O)Nc2ccccc2Cl)cc1 (some centres not stated)	62.1	.	-	-	.	.
COc1ccc(NC(=O)c2cc(-c3ccccc3Cl)on2)cc1	-	-	-	-	-	-
CSc1nc2c(c(=O)[nH]1)CCCC2	.	119	.	-	.	-
COc1c(F)cc2[nH]c3c(c2c1F)CCNC3=O	-	-	-	-	65.1	.
SMILES	EWS-Fli inh	C2C12 statin	PAX8 inh HTS	GSIS activator	HIV Env fusion	miR-122 sensor
Cc1ccc(S(=O)(=O)N(CC(=O)NCCC2=CCCCC2)Cc2ccccc2F)cc1	.	-	.	.	.	-
CCN(C[C@H]1N[C@@](CC)(C(=O)OC)[C@H]2C(=O)N(Cc3ccccc3)C(=O)[C@@H]12)C(=O)c1ccc(F)cc1	-	-	-	-	56	-
CO[C@H]1CN(C)C(=O)c2cc(NS(=O)(=O)c3cn(C)cn3)ccc2OC[C@@H](C)N(CC2CC2)C[C@H]1C	-	-	.	-	-	.
CC(C)CC#Cc1ccc([C@@H]2[C@H]3CN(C(=O)Nc4ccccc4)CCCCN3[C@H]2CO)cc1	-	.	74	-	.	-
C[C@@H]1CCCCO[C@H](CN(C)CC2CCCCC2)[C@H](C)CN([C@@H](C)CO)C(=O)c2cc(NC(=O)Nc3cccc4ccccc34)ccc2O1	-	.	-	-	-	-
Cn1c(=O)c2c(nc(NCCc3ccccc3)n2Cc2ccc(F)cc2)n(C)c1=O	-	.	-	-	-	-
Cc1cccc(Oc2ncc(-c3ccc(Cl)cc3)cn2)c1C	.	-	.	.	.	-
Cc1ccc(CNC(=O)c2cc(C)nn2-c2ccccc2)cc1	-	-	-	-	-	-
Cc1ccc(S(=O)(=O)Nc2ccc3c(c2)C(=O)N([C@H](C)CO)C[C@H](C)[C@@H](CN(C)Cc2ccc(Cl)c(Cl)c2)OCCCC[C@@H](C)O3)cc1	-	.	-	-	-	-
Cc1ccc2oc(-c3ccc(NC(=O)c4ccc5c(c4)OCO5)cc3)nc2c1	.	-	-	246.2	-	-
CC(C)C[C@H]1CN([C@@H](Cc2ccc(O)cc2)CN2CCC[C@H]2CN2C(=O)C(=O)NC[C@@H]2Cc2ccccc2)C(=O)C(=O)N1CCc1ccccc1	-	.	-	.	-	.
Clc1ccccc1-c1nnc2sc(-c3ccc(Br)o3)nn12	.	-	-	.	-	-
Cc1ccccc1S(=O)(=O)N(C)C[C@H]1OCc2ccccc2-c2c(n(C)c3ccccc23)C(=O)N([C@H](C)CO)C[C@@H]1C	-	.	.	-	.	.
CCCOc1ccc(C2C(=O)N(C3CCCCCC3)CC(=O)N2Cc2ccco2)cc1OC (configuration not stated)	.	-	.	.	58	-
C=CCn1c(SCC(=O)N2CCN(C(=O)OCC)CC2)nc2c([nH]c3ccccc32)c1=O	-	-	-	43.2	-	-
COCC(=O)N1[C@@H](CO)[C@H](c2ccccc2)[C@@H]1CNC(=O)c1ccccn1	-	-	-	-	.	-
NS(=O)(=O)c1ccc(NC(=S)N2CCN(c3ccc(Cl)c(Cl)c3)CC2)cc1	.	-	-	108	?	-
C[C@@H]1CN([C@@H](C)CO)C(=O)c2cc(NC(=O)CCC(F)(F)F)ccc2O[C@@H](C)CCCCO[C@H]1CN(C)Cc1ccc(C(F)(F)F)cc1	-	-	75	-	-	-
COc1ccc(NC(=O)Nc2ccc3c(c2)C(=O)N([C@H](C)CO)C[C@H](C)[C@H](CN(C)C(=O)Cc2ccccc2)OCCCC[C@H](C)O3)cc1	-	.	-	-	-	-
CCCNC(=O)C[C@H]1C[C@@H]2c3cc(NC(=O)CN(C)C)ccc3O[C@@H]2[C@H](CO)O1	-	-	-	-	-	-
COc1ccc2c3c([nH]c2c1)[C@@H](CO)N(C(=O)Nc1ccc(F)cc1)CC31CN(S(=O)(=O)c2ccc(C)cc2)C1	-	.	68	-	.	.
CCCCNS(=O)(=O)c1ccc(OC)c(Cl)c1Cl	.	-	-	.	-	222
C/C(=N\NC(=O)CO/N=C(\C)c1cccs1)c1ccc(N)cc1	-	.	-	46	-	-
CC(=O)N1CCc2cc(S(=O)(=O)Nc3cccc(C(F)(F)F)c3)ccc21	.	-	-	.	?	99.7
N#C[C@@H]1[C@H](c2ccc(-c3cccc(F)c3)cc2)[C@H](CO)N1C(=O)c1cccnc1	-	-	-	-	66[16.7 µM]	.
CC(C)Cn1c(SCC(=O)NC2CC2)nc2ccccc21	-	-	-	.	95.3	-

Screening data deposited in PubChem by Broad Institute.
